This passage reports growth inhibition results from PubChem BioAssay (NCI).

Experiment [1] can be described thus: NCI Yeast Anticancer Drug Screen. Data for the rad50 strain (AID 155).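 Further: 0% = growth of vehicle-only cultures of the same strain.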 Particulars: S. cerevisiae rad50 strain growth inhibition, stronger effect = higher value. In outline: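 Yeast carrying a defined DNA repair defect were exposed to test compounds, and growth was compared with vehicle-treated controls to give percent inhibition.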
Experiment [2] in a line: NCI Yeast Anticancer Drug Screen. Data for the mec2-1 strain (AID 157). Conditions: S. cerevisiae mec2-1 strain, stronger effect = higher value. Put shortly:
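Test agents were screened against the mec2-1 yeast strain, with defined DNA repair or cell cycle alteration. Growth was scored as inhibition against vehicle-only controls.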

A short description of experiment [3]: NCI Yeast Anticancer Drug Screen. Data for the sgs1 mgt1 strain (AID 161).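 Further: 0% = growth of cultures given vehicle only.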 Conditions: S. cerevisiae sgs1 mgt1 strain, stronger effect = higher value. Put shortly: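 Inhibition of yeast growth, normalised to vehicle-treated controls, is reported for a strain bearing genetic alterations in DNA damage repair.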
The nature of experiment [4]: NCI Yeast Anticancer Drug Screen. Data for the cln2 rad14 strain (AID 165).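 Further: 0% = growth equal to vehicle treated cultures.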 Particulars: S. cerevisiae cln2 rad14 strain, stronger effect = higher value. In outline: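 Growth of compound-exposed yeast (cln2 rad14 genotype) measured and expressed as inhibition relative to vehicle.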
A short description of experiment [5]: NCI Yeast Anticancer Drug Screen. Data for the bub3 strain (AID 167). Conditions: S. cerevisiae bub3 mutant strain, stronger effect = higher value. Put shortly:
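Compounds were applied to a genetically altered yeast strain carrying a cell-cycle control defect. Growth inhibition was scored against vehicle-treated controls.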

The nature of experiment [6]: NCI Yeast Anticancer Drug Screen. Data for the mlh1 rad18 strain (AID 175). Conditions: S. cerevisiae mlh1 rad18 strain growth inhibition, stronger effect = higher value. Put shortly: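 In this whole-cell yeast screen, a strain with altered DNA damage repair is challenged with compound, and its growth is measured against matched vehicle-treated controls.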
Setting [7] is: at 5.0 µM (retest, dose inferred, filed as 0.5).
Where [8] appears, read: at 50.0 µM (retest, dose inferred, filed as 5.0).

About 79,000 compounds went through this panel and 15% of them were active in at least one assay; those are over-represented in the sample as a whole. Unmarked numbers belong to inactive results. Active and inactive are the calls of the source. No stated cut-off is given here; in the data, active means growth inhibition above about 70%; inactive means the rest.

With `Cc1cc(CCN)c(C)c2c1sc1ccccc12`, the growth inhibition in experiment [1] (setting [7]) was 21%; in experiment [1] (setting [8]), 99% (active); in experiment [1] (at 50.0 µM), 99.7% (active); in experiment [2] (setting [7]), 92% (active); in experiment [2] (setting [8]), 100% (active); in experiment [2] (at 50.0 µM) it was 94.3% (active). For the same compound, the growth inhibition in experiment [3] (setting [7]) is 89% (active); in experiment [3] (setting [8]), 100% (active); in experiment [3] (at 50.0 µM), 99.7% (active); in experiment [4] (setting [7]) it was 98% (active); in experiment [4] (setting [8]) it was 99% (active); in experiment [4] (at 50.0 µM), 89% (active). The growth inhibition was 97% (active) in experiment [5] (setting [7]); 99% (active) in experiment [5] (setting [8]); 95.1% (active) in experiment [5] (at 50.0 µM); 81% (active) in experiment [6] (setting [7]); 100% (active) in experiment [6] (setting [8]); 99.7% (active) in experiment [6] (at 50.0 µM).
In the case of `CC(C)[CH2][Sn](=[O])[c]1ccccc1`, the growth inhibition in experiment [1] (setting [7]) is 8%; in experiment [1] (setting [8]) it was 18%; in experiment [1] (at 50.0 µM), 99.3% (active); in experiment [2] (setting [7]), 5%; in experiment [2] (setting [8]), 11%; in experiment [2] (at 50.0 µM), 99.6% (active). Further, the growth inhibition was 5% in experiment [3] (setting [7]); 14% in experiment [3] (setting [8]); 99.5% (active) in experiment [3] (at 50.0 µM); 2% in experiment [4] (setting [7]); 10% in experiment [4] (setting [8]); 94.8% (active) in experiment [4] (at 50.0 µM). For the same compound, the results for the growth inhibition in experiment [6] (setting [7]), in experiment [6] (setting [8]) and in experiment [6] (at 50.0 µM) were 5%, 22% and 99.2% (active), respectively.
`CCOP(=O)(OCC)/C(C#N)=C/c1ccc(Br)cc1`: the growth inhibition was -14% in experiment [1] (setting [7]); 95% (active) in experiment [1] (setting [8]); 92.3% (active) in experiment [1] (at 50.0 µM); -14% in experiment [2] (setting [7]); 97% (active) in experiment [2] (setting [8]); 94% (active) in experiment [2] (at 50.0 µM). The growth inhibition in experiment [3] (setting [7]) was -18%; in experiment [3] (setting [8]), 95% (active); in experiment [3] (at 50.0 µM), 92.8% (active); in experiment [4] (setting [7]), -20%; in experiment [4] (setting [8]), 96% (active); in experiment [4] (at 50.0 µM), 91.6% (active). In addition, the growth inhibition in experiment [5] (setting [7]) is 11%; in experiment [5] (setting [8]), 97% (active); in experiment [5] (at 50.0 µM), 91.8% (active); in experiment [6] (setting [7]) it was -19%; in experiment [6] (setting [8]), 97% (active); in experiment [6] (at 50.0 µM), 92% (active).
For the compound `CCCCCCCCCC(=O)[O][Hg][c]1ccccc1`, the growth inhibition is 99% (active) in experiment [1] (setting [7]); 99% (active) in experiment [1] (setting [8]); 71.5% (active) in experiment [1] (at 50.0 µM); 100% (active) in experiment [2] (setting [7]); 99% (active) in experiment [2] (setting [8]); 99.7% (active) in experiment [2] (at 50.0 µM). Further, the growth inhibition was 99% (active) in experiment [3] (setting [7]); 100% (active) in experiment [3] (setting [8]); 99.5% (active) in experiment [3] (at 50.0 µM); 99% (active) in experiment [4] (setting [7]); 99% (active) in experiment [4] (setting [8]); 99.4% (active) in experiment [4] (at 50.0 µM). Further, the growth inhibition in experiment [5] (setting [7]) was 99% (active); in experiment [5] (setting [8]), 98% (active); in experiment [5] (at 50.0 µM) it was 99.3% (active); in experiment [6] (setting [7]) it was 99% (active); in experiment [6] (setting [8]), 99% (active); in experiment [6] (at 50.0 µM), 99.1% (active).
Consider `COc1ccc2c(c1)CCC(N1CCCC(=O)C1)C2` (stereo unspecified), for which the growth inhibition in experiment [1] (setting [7]) is 9%; in experiment [1] (setting [8]), 11%; in experiment [1] (at 50.0 µM), 23.1%; in experiment [2] (setting [7]), 8%; in experiment [2] (setting [8]) it was 17%; in experiment [2] (at 50.0 µM) it was 24.4%. In addition, the growth inhibition is 8% in experiment [3] (setting [7]); 26% in experiment [3] (setting [8]); 66% in experiment [3] (at 50.0 µM); 11% in experiment [4] (setting [7]); 38% in experiment [4] (setting [8]); 17.4% in experiment [4] (at 50.0 µM). Moreover, the growth inhibition was 9% in experiment [6] (setting [7]), 29% in experiment [6] (setting [8]) and 25.1% in experiment [6] (at 50.0 µM).
`O=[N+]([O-])c1ccc(N2CCOCC2)c2c1no[n+]2[O-]`: the growth inhibition is 98% (active) in experiment [1] (setting [7]); 99% (active) in experiment [1] (setting [8]); 90.9% (active) in experiment [1] (at 50.0 µM); 99% (active) in experiment [2] (setting [7]); 100% (active) in experiment [2] (setting [8]); 94% (active) in experiment [2] (at 50.0 µM). The growth inhibition in experiment [3] (setting [7]) was 94% (active); in experiment [3] (setting [8]), 99% (active); in experiment [3] (at 50.0 µM), 89% (active); in experiment [4] (setting [7]), 55%; in experiment [4] (setting [8]), 99% (active); in experiment [4] (at 50.0 µM), 74% (active). For the same compound, the growth inhibition in experiment [5] (setting [7]) was 91% (active); in experiment [5] (setting [8]), 99% (active); in experiment [5] (at 50.0 µM) it was 92.2% (active); in experiment [6] (setting [7]), 98% (active); in experiment [6] (setting [8]), 99% (active); in experiment [6] (at 50.0 µM), 84.2% (active).
As for `NC[CH2][Sn]([c]1ccccc1)([CH]1CCCCC1)[CH]1CCCCC1`, the growth inhibition in experiment [1] (setting [7]) is 99% (active); in experiment [1] (setting [8]) it was 98% (active); in experiment [1] (at 50.0 µM), 99% (active); in experiment [2] (setting [7]), 100% (active); in experiment [2] (setting [8]), 99% (active); in experiment [2] (at 50.0 µM), 98.7% (active). Also, the growth inhibition in experiment [3] (setting [7]) was 100% (active); in experiment [3] (setting [8]), 99% (active); in experiment [3] (at 50.0 µM) it was 93.3% (active); in experiment [4] (setting [7]), 98% (active); in experiment [4] (setting [8]), 98% (active); in experiment [4] (at 50.0 µM), 97.5% (active). The growth inhibition in experiment [6] (setting [7]) was 100% (active); in experiment [6] (setting [8]), 98% (active); in experiment [6] (at 50.0 µM) it was 98.9% (active).
Take `COc1c(Cl)[c]([Hg][O]C(C)=O)c(NCC(C)=O)c(OC)[c]1[Hg][O]C(C)=O`: the growth inhibition in experiment [1] (setting [7]) was 80% (active); in experiment [1] (setting [8]) it was 94% (active); in experiment [1] (at 50.0 µM), 87.3% (active); in experiment [2] (setting [7]), 99% (active); in experiment [2] (setting [8]), 94% (active); in experiment [2] (at 50.0 µM), 90.5% (active). Moreover, the growth inhibition in experiment [3] (setting [7]) was 99% (active); in experiment [3] (setting [8]) it was 95% (active); in experiment [3] (at 50.0 µM), 90.8% (active); in experiment [4] (setting [7]), 35%; in experiment [4] (setting [8]), 95% (active); in experiment [4] (at 50.0 µM), 89.4% (active). Moreover, the growth inhibition in experiment [5] (setting [7]) is 99% (active); in experiment [5] (setting [8]) it was 94% (active); in experiment [5] (at 50.0 µM), 89.4% (active); in experiment [6] (setting [7]), 95% (active); in experiment [6] (setting [8]) it was 94% (active); in experiment [6] (at 50.0 µM) it was 86.4% (active).
Take `CC(=O)Nc1ccc([As](O[As](c2ccc(NC(C)=O)cc2)c2ccc([N+](=O)[O-])cc2)c2ccc([N+](=O)[O-])cc2)cc1` (stereo unspecified): the growth inhibition in experiment [1] (setting [7]) is 99% (active); in experiment [1] (setting [8]), 100% (active); in experiment [1] (at 50.0 µM), 98.7% (active); in experiment [2] (setting [7]) it was 99% (active); in experiment [2] (setting [8]), 100% (active); in experiment [2] (at 50.0 µM), 99.7% (active). Moreover, the growth inhibition in experiment [3] (setting [7]) is 100% (active); in experiment [3] (setting [8]), 99% (active); in experiment [3] (at 50.0 µM), 99.5% (active); in experiment [4] (setting [7]), 99% (active); in experiment [4] (setting [8]) it was 99% (active); in experiment [4] (at 50.0 µM), 99.3% (active). Further, the growth inhibition in experiment [5] (setting [7]) was 99% (active); in experiment [5] (setting [8]), 99% (active); in experiment [5] (at 50.0 µM), 99.4% (active); in experiment [6] (setting [7]) it was 99% (active); in experiment [6] (setting [8]), 99% (active); in experiment [6] (at 50.0 µM) it was 99% (active).
In the case of `[C-]#[O+].[C-]#[O+].[Mo].c1ccc([PH+](CC[PH+](c2ccccc2)c2ccccc2)c2ccccc2)cc1.c1ccc([PH+](CC[PH+](c2ccccc2)c2ccccc2)c2ccccc2)cc1`, the growth inhibition in experiment [1] (setting [7]) was 0%; in experiment [1] (setting [8]), 65%; in experiment [1] (at 50.0 µM) it was 2%; in experiment [2] (setting [7]), 2%; in experiment [2] (setting [8]), 52%; in experiment [2] (at 50.0 µM) it was 59.3%. The growth inhibition in experiment [3] (setting [7]) was -1%; in experiment [3] (setting [8]), 41%; in experiment [3] (at 50.0 µM), 1.3%; in experiment [4] (setting [7]) it was -2%; in experiment [4] (setting [8]) it was 71% (active); in experiment [4] (at 50.0 µM) it was 2.55%. Further, the growth inhibition in experiment [5] (setting [7]) was 0%; in experiment [5] (setting [8]) it was 76% (active); in experiment [5] (at 50.0 µM) it was -1.85%; in experiment [6] (setting [7]), 4%; in experiment [6] (setting [8]) it was 80% (active); in experiment [6] (at 50.0 µM), -0.8%.
